Laboratory results reported in the supplement of paper PMC11732987, “Enantioselective OTUD7B fragment discovery through chemoproteomics screening and high-throughput optimisation” (Communications Chemistry, 2025).

Assays:
Assay in all cases: log2 ratio of Biotin-Ahx-Ub-VS probe labelling (fragment/DMSO); higher = less target engagement (more negative = stronger competition), active = hit call of the paper (q ≤ 0.05, log2 ratio ≤ -1)
Conditions in all cases: compound concentration: 200 uM; treatment time: 3 h
[1] = molecular target: USP34 (UniProt Q70CQ2)
USP34, sequence (Q70CQ2 whole entry, the tested form may be a part): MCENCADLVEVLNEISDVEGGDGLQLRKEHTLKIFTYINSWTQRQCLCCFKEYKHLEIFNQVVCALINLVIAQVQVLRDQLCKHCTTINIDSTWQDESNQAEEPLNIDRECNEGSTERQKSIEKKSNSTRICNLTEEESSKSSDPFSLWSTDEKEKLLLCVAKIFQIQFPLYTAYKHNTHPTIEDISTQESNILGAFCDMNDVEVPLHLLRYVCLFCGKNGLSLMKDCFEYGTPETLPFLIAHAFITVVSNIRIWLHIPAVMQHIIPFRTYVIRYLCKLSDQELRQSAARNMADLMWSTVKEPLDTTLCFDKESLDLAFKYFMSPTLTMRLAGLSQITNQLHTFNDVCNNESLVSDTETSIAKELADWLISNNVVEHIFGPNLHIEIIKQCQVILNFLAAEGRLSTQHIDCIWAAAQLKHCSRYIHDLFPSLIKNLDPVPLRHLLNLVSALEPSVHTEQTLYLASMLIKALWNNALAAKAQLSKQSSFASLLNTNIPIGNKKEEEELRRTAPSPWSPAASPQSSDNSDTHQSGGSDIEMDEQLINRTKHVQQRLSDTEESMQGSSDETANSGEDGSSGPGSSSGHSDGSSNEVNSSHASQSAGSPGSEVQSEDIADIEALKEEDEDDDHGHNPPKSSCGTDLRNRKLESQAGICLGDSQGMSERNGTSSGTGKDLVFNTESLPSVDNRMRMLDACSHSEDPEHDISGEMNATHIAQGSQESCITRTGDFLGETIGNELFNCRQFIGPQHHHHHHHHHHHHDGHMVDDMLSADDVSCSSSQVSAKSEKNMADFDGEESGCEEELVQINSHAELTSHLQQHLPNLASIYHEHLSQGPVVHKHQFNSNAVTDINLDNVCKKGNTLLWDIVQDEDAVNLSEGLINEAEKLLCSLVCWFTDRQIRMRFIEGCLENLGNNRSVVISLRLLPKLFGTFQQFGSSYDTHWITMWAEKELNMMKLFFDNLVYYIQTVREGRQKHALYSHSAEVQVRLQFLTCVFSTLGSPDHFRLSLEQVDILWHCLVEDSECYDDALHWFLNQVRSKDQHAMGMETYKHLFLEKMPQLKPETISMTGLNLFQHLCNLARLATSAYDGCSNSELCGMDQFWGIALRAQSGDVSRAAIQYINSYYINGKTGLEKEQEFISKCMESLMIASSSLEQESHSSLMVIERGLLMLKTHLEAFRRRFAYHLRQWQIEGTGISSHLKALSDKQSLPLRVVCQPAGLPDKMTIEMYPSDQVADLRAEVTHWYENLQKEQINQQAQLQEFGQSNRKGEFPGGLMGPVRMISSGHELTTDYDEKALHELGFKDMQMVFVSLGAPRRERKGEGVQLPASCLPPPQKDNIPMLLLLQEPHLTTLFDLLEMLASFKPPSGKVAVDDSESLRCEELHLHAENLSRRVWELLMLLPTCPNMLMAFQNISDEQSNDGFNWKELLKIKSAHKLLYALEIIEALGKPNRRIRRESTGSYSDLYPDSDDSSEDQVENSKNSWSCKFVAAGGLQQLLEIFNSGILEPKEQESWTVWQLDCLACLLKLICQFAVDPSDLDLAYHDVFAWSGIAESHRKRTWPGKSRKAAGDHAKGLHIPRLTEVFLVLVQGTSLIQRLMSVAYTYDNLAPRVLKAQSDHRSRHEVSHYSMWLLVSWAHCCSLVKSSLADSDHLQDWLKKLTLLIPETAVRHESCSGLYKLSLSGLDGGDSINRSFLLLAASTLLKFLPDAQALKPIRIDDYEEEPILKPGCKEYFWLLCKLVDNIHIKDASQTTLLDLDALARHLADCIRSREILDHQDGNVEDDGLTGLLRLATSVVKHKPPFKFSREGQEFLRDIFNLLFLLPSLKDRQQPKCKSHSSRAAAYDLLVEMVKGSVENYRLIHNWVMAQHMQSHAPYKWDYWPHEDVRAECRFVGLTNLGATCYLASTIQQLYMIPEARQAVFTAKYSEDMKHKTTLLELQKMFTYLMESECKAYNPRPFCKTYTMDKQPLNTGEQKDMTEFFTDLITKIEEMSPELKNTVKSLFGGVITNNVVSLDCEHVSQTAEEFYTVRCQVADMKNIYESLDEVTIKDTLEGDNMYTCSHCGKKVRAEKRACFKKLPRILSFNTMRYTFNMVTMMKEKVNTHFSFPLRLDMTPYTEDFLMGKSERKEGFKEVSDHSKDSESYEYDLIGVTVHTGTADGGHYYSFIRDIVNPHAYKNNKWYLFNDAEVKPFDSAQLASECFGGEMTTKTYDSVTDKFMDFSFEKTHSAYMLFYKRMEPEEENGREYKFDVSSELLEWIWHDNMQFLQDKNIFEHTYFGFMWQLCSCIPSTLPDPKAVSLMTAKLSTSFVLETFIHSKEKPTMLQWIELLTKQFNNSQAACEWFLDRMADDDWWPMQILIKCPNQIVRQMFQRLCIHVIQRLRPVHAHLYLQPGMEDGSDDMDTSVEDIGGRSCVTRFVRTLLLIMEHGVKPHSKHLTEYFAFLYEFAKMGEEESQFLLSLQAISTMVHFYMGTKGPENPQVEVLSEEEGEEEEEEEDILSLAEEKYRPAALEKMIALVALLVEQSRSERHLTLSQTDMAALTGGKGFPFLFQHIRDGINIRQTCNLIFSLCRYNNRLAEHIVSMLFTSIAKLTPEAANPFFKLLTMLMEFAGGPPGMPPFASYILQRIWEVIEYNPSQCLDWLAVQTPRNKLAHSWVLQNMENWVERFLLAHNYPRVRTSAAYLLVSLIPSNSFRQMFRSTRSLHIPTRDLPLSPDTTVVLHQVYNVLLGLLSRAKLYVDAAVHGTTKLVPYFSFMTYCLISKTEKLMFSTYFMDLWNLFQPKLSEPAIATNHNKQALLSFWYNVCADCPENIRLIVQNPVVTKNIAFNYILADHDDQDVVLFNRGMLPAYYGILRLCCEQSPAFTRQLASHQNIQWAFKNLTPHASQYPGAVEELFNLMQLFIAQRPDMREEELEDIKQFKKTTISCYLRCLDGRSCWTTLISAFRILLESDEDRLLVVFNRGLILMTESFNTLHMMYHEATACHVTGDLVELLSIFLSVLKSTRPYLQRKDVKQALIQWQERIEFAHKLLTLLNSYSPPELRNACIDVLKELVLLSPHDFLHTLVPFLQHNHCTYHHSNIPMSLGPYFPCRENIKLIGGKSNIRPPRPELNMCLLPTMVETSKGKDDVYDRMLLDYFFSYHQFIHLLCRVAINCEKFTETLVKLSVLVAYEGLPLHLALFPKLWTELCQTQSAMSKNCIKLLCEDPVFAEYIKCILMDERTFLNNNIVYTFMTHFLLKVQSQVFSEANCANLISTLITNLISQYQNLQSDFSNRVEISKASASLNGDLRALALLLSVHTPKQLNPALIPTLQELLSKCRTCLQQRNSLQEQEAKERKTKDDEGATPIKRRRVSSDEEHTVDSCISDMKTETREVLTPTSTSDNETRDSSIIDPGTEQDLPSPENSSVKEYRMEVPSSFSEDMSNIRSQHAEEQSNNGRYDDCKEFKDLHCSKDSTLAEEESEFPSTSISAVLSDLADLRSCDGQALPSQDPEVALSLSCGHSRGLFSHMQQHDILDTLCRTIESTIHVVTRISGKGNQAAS
Outline: (§1)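 HEK293T lysate, 495 µg per sample in Tris/CHAPS/IGEPAL buffer with protease inhibitors, was treated in triplicate with fragment at 200 µM or vehicle for 3 h and then with Biotin-Ahx-Ub-VS at 0.5 µM final for 1 h. Labelled DUBs were NeutrAvidin-enriched, digested with LysC and trypsin, and run by diaPASEF LC-MS/MS. Spectronaut label-free quantities were global-median-normalised, and values are average log2 fragment/vehicle ratios by unpaired t-test on proteins with ≥2 unique peptides.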

[2] = molecular target: T1, USP36 (UniProt Q9P275)
T1 sequence (whole entry): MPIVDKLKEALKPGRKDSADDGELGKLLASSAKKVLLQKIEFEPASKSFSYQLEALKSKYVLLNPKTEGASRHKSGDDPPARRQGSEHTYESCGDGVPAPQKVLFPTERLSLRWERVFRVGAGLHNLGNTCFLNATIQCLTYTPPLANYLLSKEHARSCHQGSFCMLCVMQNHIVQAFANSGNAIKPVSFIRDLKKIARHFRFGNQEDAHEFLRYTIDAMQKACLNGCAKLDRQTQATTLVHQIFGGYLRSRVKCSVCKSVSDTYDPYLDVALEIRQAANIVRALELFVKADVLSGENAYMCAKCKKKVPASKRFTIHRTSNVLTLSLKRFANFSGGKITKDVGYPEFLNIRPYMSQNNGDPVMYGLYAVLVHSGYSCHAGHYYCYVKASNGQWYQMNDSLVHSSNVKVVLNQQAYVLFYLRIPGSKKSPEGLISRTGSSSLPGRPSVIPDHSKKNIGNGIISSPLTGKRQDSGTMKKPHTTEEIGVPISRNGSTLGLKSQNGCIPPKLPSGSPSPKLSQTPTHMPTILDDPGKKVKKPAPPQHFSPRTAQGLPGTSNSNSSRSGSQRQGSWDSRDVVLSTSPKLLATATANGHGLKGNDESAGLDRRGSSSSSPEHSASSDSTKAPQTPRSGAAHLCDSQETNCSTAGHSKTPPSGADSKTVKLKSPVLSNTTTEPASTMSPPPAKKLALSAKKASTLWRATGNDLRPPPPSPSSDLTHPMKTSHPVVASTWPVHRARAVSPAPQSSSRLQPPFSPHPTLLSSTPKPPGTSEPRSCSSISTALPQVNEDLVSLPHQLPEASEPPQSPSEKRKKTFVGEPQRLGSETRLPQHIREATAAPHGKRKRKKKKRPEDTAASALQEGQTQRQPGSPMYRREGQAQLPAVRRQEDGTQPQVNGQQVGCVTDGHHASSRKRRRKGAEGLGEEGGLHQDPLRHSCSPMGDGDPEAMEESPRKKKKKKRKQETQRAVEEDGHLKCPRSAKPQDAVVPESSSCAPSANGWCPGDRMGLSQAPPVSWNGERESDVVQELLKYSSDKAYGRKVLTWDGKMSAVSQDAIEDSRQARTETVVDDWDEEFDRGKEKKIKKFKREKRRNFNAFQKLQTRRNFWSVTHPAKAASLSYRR
Outline: as §1

[3] = molecular target: T2, USP38 (UniProt Q8NB14)
T2 sequence (whole entry): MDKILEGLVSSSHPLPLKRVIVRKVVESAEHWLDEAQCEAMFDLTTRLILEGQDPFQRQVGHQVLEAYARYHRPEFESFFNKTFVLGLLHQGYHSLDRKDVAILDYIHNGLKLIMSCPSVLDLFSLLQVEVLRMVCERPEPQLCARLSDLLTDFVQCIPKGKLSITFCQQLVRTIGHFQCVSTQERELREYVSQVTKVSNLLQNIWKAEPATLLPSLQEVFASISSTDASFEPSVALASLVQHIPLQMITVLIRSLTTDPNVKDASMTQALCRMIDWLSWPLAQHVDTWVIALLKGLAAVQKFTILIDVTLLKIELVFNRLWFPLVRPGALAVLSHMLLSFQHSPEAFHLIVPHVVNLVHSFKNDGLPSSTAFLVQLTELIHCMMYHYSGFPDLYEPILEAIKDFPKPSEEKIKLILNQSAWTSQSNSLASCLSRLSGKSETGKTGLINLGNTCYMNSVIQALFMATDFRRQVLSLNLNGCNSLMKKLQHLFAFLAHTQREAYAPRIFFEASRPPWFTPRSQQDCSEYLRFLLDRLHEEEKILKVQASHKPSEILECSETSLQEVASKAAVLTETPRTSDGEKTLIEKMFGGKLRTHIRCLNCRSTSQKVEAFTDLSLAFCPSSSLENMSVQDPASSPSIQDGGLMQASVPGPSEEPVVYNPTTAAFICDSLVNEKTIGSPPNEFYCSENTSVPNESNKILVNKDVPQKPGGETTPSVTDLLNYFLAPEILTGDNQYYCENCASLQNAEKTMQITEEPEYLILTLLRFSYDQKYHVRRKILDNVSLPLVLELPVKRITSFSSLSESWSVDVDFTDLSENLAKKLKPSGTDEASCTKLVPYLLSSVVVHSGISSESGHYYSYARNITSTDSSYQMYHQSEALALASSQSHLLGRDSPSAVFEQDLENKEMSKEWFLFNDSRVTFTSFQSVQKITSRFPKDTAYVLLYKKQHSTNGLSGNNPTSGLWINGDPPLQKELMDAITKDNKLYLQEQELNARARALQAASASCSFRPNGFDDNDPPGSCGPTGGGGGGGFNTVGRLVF
Outline: as §1

[4] = molecular target: T3, USP39 (UniProt Q53GS9)
T3 sequence (whole entry): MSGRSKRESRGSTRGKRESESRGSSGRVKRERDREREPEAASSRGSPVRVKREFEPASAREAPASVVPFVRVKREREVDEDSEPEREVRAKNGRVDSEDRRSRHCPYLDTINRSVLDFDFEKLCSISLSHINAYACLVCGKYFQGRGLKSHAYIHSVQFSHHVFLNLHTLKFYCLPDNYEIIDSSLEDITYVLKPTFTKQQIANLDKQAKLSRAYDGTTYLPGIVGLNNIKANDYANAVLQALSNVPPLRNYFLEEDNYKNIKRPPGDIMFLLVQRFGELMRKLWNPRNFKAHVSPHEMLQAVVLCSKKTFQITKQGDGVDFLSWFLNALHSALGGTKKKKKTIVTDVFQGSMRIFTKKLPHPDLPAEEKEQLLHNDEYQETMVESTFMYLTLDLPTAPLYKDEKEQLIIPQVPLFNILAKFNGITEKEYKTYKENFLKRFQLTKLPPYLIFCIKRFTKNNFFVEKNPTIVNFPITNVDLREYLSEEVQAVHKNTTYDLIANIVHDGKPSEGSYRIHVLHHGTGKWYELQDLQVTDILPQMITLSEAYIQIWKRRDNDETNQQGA
Outline: as §1

[5] = molecular target: T4, USP4 (UniProt Q13107)
T4 sequence (whole entry): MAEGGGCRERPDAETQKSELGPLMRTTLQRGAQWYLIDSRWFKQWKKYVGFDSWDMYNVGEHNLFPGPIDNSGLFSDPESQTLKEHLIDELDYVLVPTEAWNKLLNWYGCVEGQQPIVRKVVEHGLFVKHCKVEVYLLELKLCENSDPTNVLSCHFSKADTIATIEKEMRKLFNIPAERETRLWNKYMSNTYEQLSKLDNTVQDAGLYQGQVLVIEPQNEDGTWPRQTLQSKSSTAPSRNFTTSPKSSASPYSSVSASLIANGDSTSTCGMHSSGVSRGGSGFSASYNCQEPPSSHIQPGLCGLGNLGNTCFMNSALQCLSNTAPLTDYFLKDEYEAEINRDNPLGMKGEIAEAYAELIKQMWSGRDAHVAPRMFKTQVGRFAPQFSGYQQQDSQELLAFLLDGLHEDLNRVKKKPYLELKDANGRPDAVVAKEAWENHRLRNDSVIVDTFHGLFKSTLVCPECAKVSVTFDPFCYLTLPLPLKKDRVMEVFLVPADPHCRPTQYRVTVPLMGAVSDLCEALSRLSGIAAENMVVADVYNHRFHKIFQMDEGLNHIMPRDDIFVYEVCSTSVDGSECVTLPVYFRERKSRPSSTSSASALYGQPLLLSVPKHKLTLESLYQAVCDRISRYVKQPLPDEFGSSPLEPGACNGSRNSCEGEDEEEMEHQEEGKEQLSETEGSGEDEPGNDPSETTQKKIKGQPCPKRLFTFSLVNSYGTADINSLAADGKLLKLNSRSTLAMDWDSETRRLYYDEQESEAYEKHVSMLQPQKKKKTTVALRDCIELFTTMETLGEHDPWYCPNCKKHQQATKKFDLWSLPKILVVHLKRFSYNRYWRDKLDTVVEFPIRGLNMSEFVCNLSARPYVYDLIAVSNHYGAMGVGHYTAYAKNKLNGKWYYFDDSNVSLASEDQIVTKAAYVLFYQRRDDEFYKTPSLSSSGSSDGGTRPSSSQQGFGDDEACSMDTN
Outline: as §1

Measured: log2 ratio of Biotin-Ahx-Ub-VS probe labelling

CNC(=O)Cn1cc(NC(=O)CCl)cn1
inactive: [1] -0.0314 | [2] -0.0542 | [3] -0.0407 | [4] 0.234 | [5] -0.0895
